# LDHA inh – blocks human lactate dehydrogenase A. activity change, % (values are at about 110 or 230 µM). P00338. purified LDHA, NADH/diaphorase-resazurin fluorescence; active compounds read low. AID 1347041. 480,000 compounds, 0.15% hits; in the data active = activity change below about -30%; inconclusive = mostly about -25% to -30%;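 note: plate controls were DMSO wells for no effect and wells without enzyme for full effect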
#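 LDH5 2 nM; NADH 0.06 mM, pyruvate 0.2 mM; 200 mM Tris pH 7.4, EDTA, Tween-20; 5 min RT. Detection: diaphorase 0.133 mg/mL + resazurin 37 µM, fluorescence ex540/em590 at 0 and 20 min; normalized to enzyme-free and DMSO wells.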
# DT40 TDP1 CPT – growth inhibition of DT40 Tdp1-/-;hTDP1 cells with camptothecin (screen for TDP1 inhibitors); chicken DT40 Tdp1-/-;hTDP1 cells + 20 nM CPT, ATP luminescence, 48 h; Potency, µM (highest dose often 46.2 µM), for the others: at the top dose activity change, negative = growth inhibition, usual class: inhibitors; 420,000 compounds, 12% hits; note: potency is the fitted concentration of half-maximal effect; nearly all actives have a fitted effect of over 55% in size
#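 Chicken DT40 Tdp1-/- cells complemented with human TDP1, 400 cells/well, exposed to compounds plus 20 nM camptothecin for at least 48 h at 37 C; viability read as ATP content by CellTiter-Glo luminescence.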
# IL1B secr inh – blocks inflammasome-driven IL-1 beta release. activity change, % at 57.5 µM. 360,000 compounds, 4.7% hits. THP-1 LPS/ATP IL-1B secretion, AlphaLISA, 16 h; active compounds read low; in the data active = activity change below about -50%; inconclusive = mostly about -30% to -49%
#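 THP-1 cells pretreated 1 hr with compounds (up to 57.5 uM final), then stimulated with LPS (250 ng/mL final) plus ATP (1.25 mM final); secreted IL-1B measured by AlphaLISA after 16 hr, decreased signal indicating inhibition.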
# RORgamma inh – ROR gamma (mouse) transcription inhibition; P51450; Drosophila S2 Gal4-RORgamma UAS-luciferase reporter, 20 h; Potency, µM (top dose mostly 53.6 µM), for the others: top-dose activity change, negative = inhibition, actives largely listed as inhibitors; 310,000 compounds, 5.4% hits; note: potency is the fitted concentration of half-maximal effect; nearly all actives have a fitted effect of over 60% in size
# Target sequence (P51450 whole entry, looked up, the tested form may be a part): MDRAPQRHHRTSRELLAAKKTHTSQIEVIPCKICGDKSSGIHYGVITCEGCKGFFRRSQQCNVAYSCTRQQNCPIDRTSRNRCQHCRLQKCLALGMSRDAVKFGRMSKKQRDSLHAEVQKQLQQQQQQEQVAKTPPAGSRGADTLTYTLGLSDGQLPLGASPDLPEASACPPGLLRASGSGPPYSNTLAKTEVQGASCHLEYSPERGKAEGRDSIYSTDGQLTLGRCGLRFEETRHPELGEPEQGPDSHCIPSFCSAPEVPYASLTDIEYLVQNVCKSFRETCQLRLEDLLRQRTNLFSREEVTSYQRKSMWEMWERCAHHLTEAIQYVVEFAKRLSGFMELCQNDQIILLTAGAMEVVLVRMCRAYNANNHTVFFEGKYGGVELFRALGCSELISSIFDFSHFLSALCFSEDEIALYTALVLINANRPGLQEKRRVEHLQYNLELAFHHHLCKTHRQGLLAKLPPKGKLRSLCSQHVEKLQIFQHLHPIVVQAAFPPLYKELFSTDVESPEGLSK
#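 Luciferase reporter read in Schneider cells carrying Gal4-RORγ (mouse) and UAS-Photinus luciferase; cells given compound 1 h before 700 uM copper sulfate induction, then incubated 20 h at ambient temperature.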
# DT40 TDP1 no CPT – qHTS for Inhibitors of human tyrosyl-DNA phosphodiesterase 1 (TDP1): qHTS in cells in absence of CPT. DT40 Tdp1-/- hTDP1 cells, no CPT, ATP luminescence, 48 h. Potency, µM (top dose mostly 46.2 µM), for the others: at the highest dose activity change, negative = growth inhibition, usual class: inhibitors. 420,000 compounds, 15% hits; note: potency is the fitted concentration of half-maximal effect; nearly all actives have a fitted effect of over 55% in size
#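 Seeded 400 DT40-hTDP1 cells/well (vehicle DMSO, no 20 nM CPT); pinned compounds; ≥48 hr at 37 °C; CellTiter-Glo luminescence as viability measure.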
# Gal4-VP16 FLuc – Gal4-VP16 reporter inhibition counter-screen; AID 2546; 310,000 compounds, 3.5% hits; Potency, µM (highest dose often 53.6 µM), for inactives: at the highest dose activity, negative = inhibition, most hits filed as inhibitors; Drosophila S2 Gal4-VP16 UAS-luciferase, luminescence, 20 h;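 note: Gal4-VP16 expression switched on by copper sulfate through the metallothionein promoter; potency is the fitted concentration of half-maximal effect; nearly all actives have a fitted effect of over 50% in size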
# Numbers without * were called inactive; u = inconclusive; x = no result shown. Hits are enriched below; roughly 18% of the tested compounds scored in any of these assays. Unless noted, calls come from the whole dose curve; as a rule, active = well fitted curve in the direction sought with a large enough effect; inconclusive = small, poorly fitted or top-dose-only effect, or another doubt; inactive = no such curve, though single readings can be large; an effect the other way counts as inactive or inconclusive. Unless noted, % is set by controls: 0 for no effect and ±100 for the full control effect.
SMILES,LDHA inh,DT40 TDP1 CPT,IL1B secr inh,RORgamma inh,DT40 TDP1 no CPT,Gal4-VP16 FLuc
O=C(Nc1ccc(O)cc1)c1ccc(C(=O)c2ccccc2)o1,-5,25µM*,-17,u,20µM*,-10%
CCCCNC(=O)C[C@@H]1C[C@@]2(C(=O)OC)CC(C)(C)CC=C2N(Cc2cccc3ccccc23)C1=O,2,u,-10,x,u,x
O=C(C1CCCN(c2ncnc3c2nc2n3CCCCC2)C1)N1CCN(c2ccc(Cl)cc2)CC1 (stereo unspecified),0,u,-1,5%,u,2%
CCCCC(=O)Nc1ccc(NC(=S)NC(=O)CCCCl)cc1OC,-4,0%,-16,u,-21%,u
Cc1cnc(C(=O)Nc2ncc(Cc3ccc(C#N)cc3C(F)(F)F)s2)cn1,-1,x,x,x,x,x
COC(=O)c1cccc(NC(=O)c2onc3c2CCCC3)c1,0,-13%,19,7.1µM*,0%,u
Cc1ccc(C)c(NC(=S)NNC(=O)c2csc3c2CCC(C)C3)c1 (stereo unspecified),-1,u,u,5µM*,u,-24%
CC(C)c1ccc(NCCC(=O)c2cccs2)cc1,3,5.2µM*,-26,-5%,5.2µM*,u
C[C@@H]1CCCCO[C@@H](CN(C)C(=O)Cc2ccccc2)[C@@H](C)CN([C@H](C)CO)C(=O)c2cc(NC(=O)C3CCCCC3)ccc2O1,-2,u,-21,x,-6%,x
CC(Oc1ccc(F)cc1)C(=O)Nc1cccc(-c2nc3ccccc3o2)c1 (stereo unspecified),-1,x,x,x,x,x
CCc1ccc(OCC(=O)Nc2ccc(N3CCN(C(=O)c4ccccc4)CC3)cc2)cc1,-2,u,0,-13%,-16%,-9%
O=C(CCSc1nc(Cl)nc2nc[nH]c12)NCc1ccccc1,-6,x,x,x,x,x
CCOC(=O)c1[nH]c2c(c1C)C(=O)CC(c1ccco1)C2 (stereo unspecified),2,0.58µM*,82,u,0.041µM*,-5%
Cc1ccnc(NS(=O)(=O)c2ccc(NC(=O)c3ccc([N+](=O)[O-])s3)cc2)n1,-1,u,-21,1%,u,-12%
COc1ccc(C(N)c2csc(NC(=O)Nc3ccccc3C(C)(C)C)n2)cc1 (stereo unspecified),-18,u,-29,x,u,x
COc1cc2c(C(=O)N3CCN(c4ccccc4C)CC3)c(C)oc2cc1Br,-3,u,-73*,3%,16µM*,-3%
O=C(Nc1ccnc(=O)[nH]1)c1sc2ccccc2c1Cl,0,15µM*,0,2%,-16%,-11%
Cc1ccc(S(=O)(=O)N2CCOCC2)cc1C(=O)N1c2ccccc2Sc2ccccc21,-2,u,-7,-30%,23µM*,-29%
O=C1C=C(N2CCOCC2)C2(CCCCC2)O1,-5,12%,-4,11µM*,9%,-27%
Nc1nc(N)nc(SCc2cccc(C(F)(F)F)c2)n1,3,x,x,x,x,x
Cc1ccc(NC(=O)c2cccc(S(=O)(=O)N3CCN(c4ccc(F)cc4)CC3)c2)nc1,-3,15µM*,1,22%,u,u
Cc1noc(C)c1COc1cccc(C(=O)NCCc2c[nH]c3ccccc23)c1,0,13µM*,6,15%,21µM*,-12%
Cc1ccccc1-c1cc(C(=O)NCc2cccc(Br)c2)n(CC2CC(c3cccnc3)=NO2)n1 (stereo unspecified),-3,u,-24,x,18µM*,x
Cc1ccc(F)c(S(=O)(=O)N(Cc2nccn2C)C2CC2)c1,-17,x,x,x,x,x
COc1cccc(CNCc2ccccn2)c1OC,-9,-22%,0,-17%,18µM*,8%
SMILES,LDHA inh,DT40 TDP1 CPT,IL1B secr inh,RORgamma inh,DT40 TDP1 no CPT,Gal4-VP16 FLuc
Cc1c(NC(=O)c2ccc(Cl)c([N+](=O)[O-])c2)cccc1-n1cnnn1,-2,u,-99*,x,u,x
CC(C)CC(=O)Nc1ccc2oc(-c3ccc(F)cc3Cl)nc2c1,10,x,x,x,x,x
CCOc1ccc(/C=C/c2nc(C#N)c(N3CCN(C)CC3)o2)cc1,-6,x,x,x,x,x
N#CC1(C#N)COC23CCCCC2C1(C#N)C(=N)O3 (stereo unspecified),29,5.8µM*,-53*,9%,5.8µM*,-15%
CCN(C(=O)CCn1cnc2onc(-c3ccc(F)cc3)c2c1=O)c1ccc(OC)cc1,3,16µM*,x,x,18µM*,x
Cc1cc(C)cc(NC(=O)Cn2ccn(-c3ccc(F)c(F)c3)c(=O)c2=O)c1,4,x,x,x,x,x
COc1cc(NC(=O)COc2cc(O)c3c(c2)OC(C)(C)CC3=O)cc(OC)c1,-2,16µM*,-5,u,13µM*,-7%
Fc1ccc(/C=C\c2nccc3c2[nH]c2ccccc23)cc1,-3,u,-78*,1.8µM*,u,u
O=C(Nc1cccc2c1CCCC2)c1ccc(S(=O)(=O)NC2CC2)cc1,5,x,x,x,x,x
CC(=O)Nc1c(-c2ccccc2)c(C)nn1-c1ccc(C(=O)NCc2ccccc2)cc1,-7,x,x,x,x,x
OC(COc1ccc2ccccc2c1)Cn1ccnc1 (stereo unspecified),0,-16%,1,15%,-21%,2%
COC(=O)c1[nH]c2ccccc2c1NC(=O)CN1CCCC(C)C1 (stereo unspecified),4,x,x,x,x,x
Cc1ccc2c(CN3CCN(C)CC3)cc(=O)oc2c1,-10,x,x,x,x,x
COC(=O)CNC(=O)c1cc(-c2cccs2)nc2ccccc12,1,x,x,x,x,x
O=C(CNC(=O)c1ccccc1)N/N=C/c1ccc([N+](=O)[O-])o1,5,9.2µM*,17,-28%,23µM*,18µM*
CC(C)Cn1c(/C=C/c2ccc(F)cc2)nc2ccccc21,1,x,x,x,x,x
CN(C)c1ccc(/C=N/NC(=O)c2ccccc2)cc1,-6,u,-5,u,u,-24%
CCOC(=O)c1sc(NC(=S)NC(=O)c2cccc(OC)c2)nc1C,-7,2%,18,8.9µM*,-16%,u
O=C(c1ccc(CSc2nc3ccncc3n2Cc2ccccc2)cc1)N1CCCCCC1,-2,9.2µM*,x,x,16µM*,x
